# Many of the other results were omitted from the sample, so the strongest signals are more common in it than they were.
# What was measured:
# Test in all cases: glycan array binding signal (z-score within array); higher = stronger binding
# Details in all cases: glycan notation: IUPAC condensed, linker removed
# [1] = biological target: Gal(b1-4)GlcNAc(b1-3)[Fuc(a1-3)GlcNAc(b1-6)]Gal(b1-4)Glc
# In short: (§1)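 Arrays were curated from the Consortium for Functional Glycomics database, 3228 in total, and kept only where the protein sequence was available. Binding is expressed as a within-array Z-score. This score was averaged across arrays of the same protein sequence at different concentrations or buffers and across linkers, and negative values can be read as non-binding.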
# [2] = biological target: Gal(b1-6)Gal
# In short: as §1
# [3] = biological target: GalNAc(b1-4)GlcNAc(b1-2)Man(a1-3)[GalNAc(b1-4)GlcNAc(b1-2)Man(a1-6)]Man(b1-4)GlcNAc(b1-4)GlcNAc
# In short: as §1
# [4] = biological target: GalNAc(b1-6)GalNAc
# In short: as §1
# [5] = biological target: Glc(a1-6)Glc(a1-6)Glc(a1-6)Glc
# In short: as §1
# [6] = biological target: GlcNAc(a1-4)Gal(b1-4)GlcNAc(b1-3)Gal(b1-4)[Fuc(a1-3)]GlcNAc(b1-3)Gal(b1-4)[Fuc(a1-3)]GlcNAc
# In short: as §1
# [7] = biological target: GlcNAc(b1-2)[GlcNAc(b1-4)]Man(a1-3)[GlcNAc(b1-4)][GlcNAc(b1-2)[GlcNAc(b1-6)]Man(a1-6)]Man(b1-4)GlcNAc(b1-4)GlcNAc
# In short: as §1
# [8] = biological target: GlcNAc(b1-2)[GlcNAc(b1-6)]Man(a1-6)[GlcNAc(b1-2)Man(a1-3)]Man(b1-4)GlcNAc(b1-4)GlcNAc
# In short: as §1
# [9] = biological target: GlcNAc(b1-3)Gal(b1-4)GlcNAc
# In short: as §1
# [10] = biological target: GlcNAc(b1-3)Gal(b1-4)GlcNAc(b1-2)[GlcNAc(b1-3)Gal(b1-4)GlcNAc(b1-6)]Man(a1-6)[GlcNAc(b1-3)Gal(b1-4)GlcNAc(b1-2)Man(a1-3)]Man(b1-4)GlcNAc(b1-4)GlcNAc
# In short: as §1
# [11] = biological target: GlcNAc(b1-3)Gal(b1-4)GlcNAc(b1-3)Gal(b1-4)GlcNAc(b1-3)Gal(b1-4)GlcNAc(b1-3)Gal(b1-4)GlcNAc(b1-2)Man(a1-3)[GlcNAc(b1-3)Gal(b1-4)GlcNAc(b1-3)Gal(b1-4)GlcNAc(b1-3)Gal(b1-4)GlcNAc(b1-3)Gal(b1-4)GlcNAc(b1-2)Man(a1-6)]Man(b1-4)GlcNAc(b1-4)[Fuc(a1-6)]GlcNAc
# In short: as §1
# [12] = biological target: GlcNAc(b1-4)[GlcNAc(b1-6)]GalNAc
# In short: as §1
# [13] = biological target: Man(a1-2)Man(a1-3)[Man(a1-2)Man(a1-6)]Man(a1-6)[Man(a1-2)Man(a1-2)Man(a1-3)]Man(b1-4)GlcNAc(b1-4)GlcNAc
# In short: as §1
# [14] = biological target: Man(a1-3)[Man(a1-6)]Man
# In short: as §1
# [15] = biological target: Man(a1-3)[Man(a1-6)]Man(a1-6)[Man(a1-2)Man(a1-3)]Man(b1-4)GlcNAc(b1-4)GlcNAc
# In short: as §1
# [16] = biological target: Neu5Ac(a2-3)Gal(b1-3)GalNAc
# In short: as §1
# [17] = biological target: Neu5Ac(a2-3)Gal(b1-3)GlcNAc(b1-2)Man
# In short: as §1
# [18] = biological target: Neu5Ac(a2-3)Gal(b1-4)GlcNAc6S
# In short: as §1
# [19] = biological target: Neu5Ac(a2-3)Gal(b1-4)[Fuc(a1-3)]GlcNAc(b1-3)GalNAc
# In short: as §1
# [20] = biological target: Neu5Ac(a2-6)Gal(b1-4)GlcNAc(b1-2)[Neu5Ac(a2-6)Gal(b1-4)GlcNAc(b1-6)]Man(a1-6)[Neu5Ac(a2-6)Gal(b1-4)GlcNAc(b1-2)Man(a1-3)][GlcNAc(b1-4)]Man(b1-4)GlcNAc(b1-4)GlcNAc
# In short: as §1
# [21] = biological target: Neu5Ac(a2-6)Gal(b1-4)GlcNAc(b1-3)Gal(b1-4)GlcNAc(b1-2)Man(a1-3)[Neu5Ac(a2-6)Gal(b1-4)GlcNAc(b1-3)Gal(b1-4)GlcNAc(b1-2)Man(a1-6)]GalNAc
# In short: as §1
# [22] = biological target: Neu5Ac(a2-6)Gal(b1-4)GlcNAc(b1-3)Gal(b1-4)GlcNAc(b1-3)Gal(b1-4)GlcNAc(b1-2)Man(a1-3)[Neu5Ac(a2-6)Gal(b1-4)GlcNAc(b1-3)Gal(b1-4)GlcNAc(b1-3)Gal(b1-4)GlcNAc(b1-2)Man(a1-6)]GalNAc
# In short: as §1
# [23] = biological target: Neu5Ac(a2-6)Gal(b1-4)GlcNAc(b1-6)[Gal(b1-3)GlcNAc(b1-3)]Gal(b1-4)Glc
# In short: as §1
# [24] = biological target: Neu5Ac(a2-6)Gal(b1-4)GlcNAc(b1-6)[Gal(b1-3)]GalNAc
# In short: as §1
# [25] = biological target: Neu5Gc(a2-3)Gal(b1-3)[Fuc(a1-4)]GlcNAc
# In short: as §1
binder,measurement,setting,value
SP15308F-bth-333-19-333 (Bacteroides thetaiotaomicron) (protein) SCNNEWESEQYVQMVSFKAPVNAQGVTPIYIRYKPEGKVTYQLPLIVSGSTMNSKDLNVHVGLDLDTLDVLNVEHFGSRKELFFKPLENKYYEFPETVQIPAGECTSLLPIDFALKDLDQVDKWVLPLAIQSNDPSHNYQANPRKFYRRAMLRISPFNDYSGQYSATAYKVYFKGNEKEAIVPEYHTSYVIDDKTIFFYAGLIDIDRLDRKYYKIKFEFTEEKIDLQTRKLKISSDNEDINLVVKGQPSYTVEEEMDATRPYLKHIYVTINNLEYEFTDYTSVPGYPLEYVVKGSLTMERKINTQIPDEDQAIEW,glycan array binding signal (z-score),[1],-0.005
same,glycan array binding signal (z-score),[2],-0.244
same,glycan array binding signal (z-score),[3],1.38
same,glycan array binding signal (z-score),[4],2.02
same,glycan array binding signal (z-score),[5],-0.539
same,glycan array binding signal (z-score),[6],2.63
same,glycan array binding signal (z-score),[7],-1.46
same,glycan array binding signal (z-score),[8],-0.327
same,glycan array binding signal (z-score),[9],-0.835
same,glycan array binding signal (z-score),[10],2.85
same,glycan array binding signal (z-score),[11],2.43
same,glycan array binding signal (z-score),[12],0.249
same,glycan array binding signal (z-score),[13],-0.143
same,glycan array binding signal (z-score),[14],-0.694
same,glycan array binding signal (z-score),[15],-0.363
same,glycan array binding signal (z-score),[16],1.83
same,glycan array binding signal (z-score),[17],1.15
same,glycan array binding signal (z-score),[18],1.4
same,glycan array binding signal (z-score),[19],3.76
same,glycan array binding signal (z-score),[20],0.627
same,glycan array binding signal (z-score),[21],3.27
same,glycan array binding signal (z-score),[22],2.6
same,glycan array binding signal (z-score),[23],-0.927
same,glycan array binding signal (z-score),[24],-0.014
same,glycan array binding signal (z-score),[25],0.217

# Reference: the supplement of paper PMC8728848
